Compound activity from PubChem BioAssay.
uPA generation: inhibitors of cell surface uPA generation | cell surface uPA generation assay, qHTS | Potency, µM (doses to about 38.3 µM), hits mostly inhibitors | 0.31% of 330,000 active; active = well fitted inhibition curve with a large enough effect; inconclusive = small, poorly fitted or top-dose-only effect; inactive = no such curve, though single readings can be large or run the other way; tested in mouse RAW 264.7 cells; note: nearly all actives have a fitted effect of over 55% in size
Gal4-VP16 FLuc: inhibits Gal4-VP16 luciferase reporter, ROR gamma counter-screen. 3.5% of 310,000 active. Drosophila S2 Gal4-VP16 UAS-luciferase, luminescence, 20 h. AID 2546. Potency, µM (top dose mostly 53.6 µM), hits mostly inhibitors;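 note: Gal4-VP16 expression switched on by copper sulfate through the metallothionein promoter; nearly all actives have a fitted effect of over 50% in size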
Mito fusion act: blocks mitochondrial division or promotes mitochondrial fusion | S. cerevisiae fusion-defective mutant growth rescue, CellTiterGlo 48 h | Potency, µM (series often up to 46.1 µM), most hits filed as activators | 0.23% of 320,000 active; note: nearly all actives have a fitted effect of over 45% in size
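Read-out: ATP-based luminescence (CellTiterGlo, 10 min ambient) reporting growth of fusion-defective ts yeast after 48 hours at 37C on glycerol/ethanol YPEG medium in the presence of compound.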
RORg inh: blocks mouse ROR gamma transcriptional activity; P51450; Drosophila S2 Gal4-RORgamma UAS-luciferase reporter, 20 h; Potency, µM (doses to about 53.6 µM), hits mostly inhibitors; 5.4% of 310,000 active; AID 2551; note: nearly all actives have a fitted effect of over 60% in size
Target sequence (P51450 whole entry, looked up, the tested form may be a part): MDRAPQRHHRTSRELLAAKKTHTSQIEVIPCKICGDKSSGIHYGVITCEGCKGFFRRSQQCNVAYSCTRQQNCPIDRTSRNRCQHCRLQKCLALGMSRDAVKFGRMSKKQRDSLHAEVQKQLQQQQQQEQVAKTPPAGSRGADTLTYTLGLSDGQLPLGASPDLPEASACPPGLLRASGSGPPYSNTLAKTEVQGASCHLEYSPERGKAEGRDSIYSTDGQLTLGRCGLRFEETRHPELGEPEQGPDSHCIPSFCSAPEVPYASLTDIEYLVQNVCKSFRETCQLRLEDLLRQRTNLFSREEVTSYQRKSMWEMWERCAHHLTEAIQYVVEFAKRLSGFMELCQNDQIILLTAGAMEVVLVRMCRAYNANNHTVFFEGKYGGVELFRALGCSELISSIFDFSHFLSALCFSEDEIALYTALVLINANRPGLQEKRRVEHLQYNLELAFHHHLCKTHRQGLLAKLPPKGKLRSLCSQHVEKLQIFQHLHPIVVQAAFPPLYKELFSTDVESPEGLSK
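A Gal4/UAS one-hybrid system in insect cells: metallothionein-promoter Gal4–ROR gamma fusion plus Photinus luciferase reporter. Copper sulfate 700 uM final, 20 hr ambient incubation, luminescent detection after 10 min with reagent.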
BCR signal inh: blocks chronic active B-cell receptor signaling | ABC-DLBCL IkBa-CBG/CBR reporter, luminescence ratio, 4 h | Potency, µM (doses to about 46.1 µM), actives largely listed as inhibitors | 0.05% of 340,000 active | AID 493014; active = well fitted inhibition curve with a large enough effect in the signal ratio, with a control signal flat, not every such curve was filed as active; inconclusive = small, poorly fitted or top-dose-only effect, or effect the other way, or a change in a side signal; the % refers to the signal ratio
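Concentration-response series (up to 46 uM) were applied to TMD8 dual-reporter cells for 4 h at 37C with doxycycline. Green/red ratio, after filter-overlap correction, defined %Activity; red signal alone was normalised to basal cells and zero luminescence.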
Integrin act MD: integrin-mediated muscular dystrophy alleviation activation; alpha7betagal myoblasts, beta-gal FDG fluorescence, 48 h; Potency, µM (top dose mostly 38.3 µM), usual class: activators; 0.064% of 350,000 active; AID 624291; note: nearly all actives have a fitted effect of over 60% in size
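Alpha7betagal+/- myoblasts (passage 13) were plated 16-24 hr, then exposed to compounds (1:260 dilution of DMSO stock) for 48 hours at 37C. After MPER lysis, β-galactosidase reporter activity was read as FDG fluorescence (ex 480/em 540) after 30 minutes.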
Numbers stand for hits; - = inactive; ? = inconclusive; . = not tested or not shown. Sampled rows, rich in hits. Any-hit rate of the full collection: about 5.5%. Unless noted, calls come from the whole dose curve; as a rule, active = well fitted curve in the direction sought with a large enough effect; inconclusive = small, poorly fitted or top-dose-only effect, or another doubt; inactive = no such curve, though single readings can be large; an effect the other way counts as inactive or inconclusive.

SMILES | uPA generation | Gal4-VP16 FLuc | Mito fusion act | RORg inh | BCR signal inh | Integrin act MD
CC(C)N=C1NN=C(c2ccc(Cl)c(Cl)c2)CS1 | - | ? | - | 10µM | ? | -
O=C(CCN1C(=O)/C(=C/c2ccccc2Cl)SC1=S)N1CCOCC1 | ? | ? | - | 7.08µM | - | -
CCCN1CNC(=S)N(c2ccccc2C)C1 | - | ? | - | 11µM | ? | ?
C=CCNC(=S)NNC(=O)C(CCCC)CC(C)(C)O (stereo not given) | - | 5.6µM | - | 2.8µM | ? | -
COc1c2c(cc3c1C(c1c(O)c4ccccc4oc1=O)N(C)CC3)OCO2 (stereo not given) | . | - | . | - | . | .
C=CCn1c(SCC(=O)Nc2cc(C)on2)nc2c([nH]c3ccccc32)c1=O | - | 11µM | - | ? | - | -
Cc1cc(Cl)ccc1NNC(N)=S | - | ? | - | ? | ? | -
CCCOc1ccc(C2C(=O)N(C3CCCCC3)CC(=O)N2CCC2=CCCCC2)cc1OC (stereo not given) | . | . | . | . | - | .
N#CCC(=O)NNC(=S)NC(=O)C(c1ccccc1)c1ccccc1 | - | - | - | - | - | -
COc1ccc(CNC(=O)COC(=O)CCc2c[nH]c3ccccc23)cc1 | - | - | - | - | - | 10µM
CCOc1ccc(NC(=O)CN(C)C(=O)CCCn2c(=O)oc3ccccc32)cc1OCC | - | . | - | . | - | -
Cc1ccc([N+](=O)[O-])c(C(=O)N/N=C/c2cccs2)c1 | - | 1.26µM | - | 1.41µM | - | -
C=C(C(C)=O)C(O)c1ccc2ccccc2c1 (stereo not given) | . | - | . | - | . | .
C/C(=N\NC(=O)c1nnn(-c2nonc2N)c1-c1ccccc1)c1ccccc1O | - | 6.3µM | - | 1.8µM | - | -
Cc1ccc(/C=N/Nc2ccc3ccccc3n2)o1 | - | 18µM | - | 13µM | ? | -
O/C(=C\c1nc2ccccc2[nH]1)c1cccs1 | - | ? | - | ? | ? | -
CN(Cc1ccccc1)C(=O)C1CCN(S(=O)(=O)c2cccc3nsnc23)CC1 | - | - | - | - | - | -
COc1ccc(NS(=O)(=O)c2cccc(C(=O)NNC(=O)CNC(=O)c3ccc(C)cc3)c2)cc1 | - | . | - | . | - | -
NC(=S)N/N=C/c1c[nH]c2ccccc12 | - | ? | - | 2.51µM | - | -
O=C1c2ccccc2C(=O)c2[nH]cnc21 | ? | ? | - | 11µM | ? | -
C[C@H]1CN([C@@H](C)CO)C(=O)CCCn2nncc2CO[C@@H]1CN(C)C(=O)c1ccncc1 | . | . | . | . | . | -
COc1cccc(F)c1C(C[N+](=O)[O-])c1c(N)n(C)c(=O)n(C)c1=O (stereo not given) | ? | 11µM | - | 7.1µM | ? | -
CC1CCCCN1C(=O)COC(=O)C1CCN(S(=O)(=O)c2c(Cl)cccc2Cl)CC1 (stereo not given) | - | - | - | - | ? | -
O=C(c1ccco1)N1CCC[C@@]2(CCN(C(c3ccccc3)c3ccccc3)C2)C1 | . | ? | . | - | . | .
Cc1ccc(N/C=C/C(=O)c2cccs2)cc1 | ? | 8.91µM | - | ? | ? | -
SMILES | uPA generation | Gal4-VP16 FLuc | Mito fusion act | RORg inh | BCR signal inh | Integrin act MD
Cc1ccc(NC(=O)CSc2ncc3ccccn23)cc1 | - | - | - | - | ? | -
O=C(Nc1nnc(Cc2ccc([N+](=O)[O-])cc2)s1)c1ccc2c(c1)OCO2 | - | - | - | - | - | -
O=C(NCC12CC3CC(CC(C3)C1)C2)c1nn2c(c1Cl)NC(c1ccco1)CC2C(F)(F)F (stereo not given) | - | 14µM | - | ? | - | -
CCn1cc(C(=O)O)c(=O)c2cnc(N3CCN(C(=S)Nc4ccc(F)cc4)CC3)nc21 | - | - | - | - | ? | -
CCC(=O)NC(c1cc(Cl)c2cccnc2c1O)C1CC1 (stereo not given) | 12.6µM | . | ? | . | - | .
CCOC(=O)c1sc2nc(Cc3ccc(Cl)cc3)[nH]c(=S)c2c1C | - | ? | - | 2.8µM | - | -
